# Screening data deposited in PubChem by National Center for Advancing Translational Sciences (NCATS).
# D3 ag: agonists of human D3 dopamine receptor. D3R DiscoveRx beta-arrestin cells, luminescence, 90 min. max activation, %. hit rate 0.58% among 410,000. AID 652048; in the data active means max activation above about 30%; further: 0% is about no effect
#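 Agonist-mode cell screen: cells plated at 1500/well and incubated overnight at 37 °C, then exposed to library compounds for 90 min at 37 °C. Detection reagent was added for 30–60 min at room temperature, and luminescence was read.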
# D3 antag: antagonists of human D3 dopamine receptor; hit rate 2.5% among 360,000; D3R cells, DiscoveRx beta-arrestin luminescence, antagonist mode; active compounds read low; max response, negative = inhibition, %; in the data active means max response below about -50%; inconclusive means no clear call, values can overlap the other calls; further: on the % scale 0 is the no-effect control and ±100 the full control effect
#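 Cells expressing the human receptor were seeded at 1500 cells/well, incubated overnight at 37 degrees C in 5% CO2, then exposed to library compounds with dopamine controls for 90 minutes at 37 degrees C before luminescent detection.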
# D1 ag: human D1 receptor agonism; HEK293 T-REx D1 cells, calcium flux, agonist mode; activation, % at 2 µM; hit rate 1% among 360,000; AID 504660; in the data active means activation above about 30%; further: 0% is about no effect
# Target sequence (P21728 whole entry, looked up): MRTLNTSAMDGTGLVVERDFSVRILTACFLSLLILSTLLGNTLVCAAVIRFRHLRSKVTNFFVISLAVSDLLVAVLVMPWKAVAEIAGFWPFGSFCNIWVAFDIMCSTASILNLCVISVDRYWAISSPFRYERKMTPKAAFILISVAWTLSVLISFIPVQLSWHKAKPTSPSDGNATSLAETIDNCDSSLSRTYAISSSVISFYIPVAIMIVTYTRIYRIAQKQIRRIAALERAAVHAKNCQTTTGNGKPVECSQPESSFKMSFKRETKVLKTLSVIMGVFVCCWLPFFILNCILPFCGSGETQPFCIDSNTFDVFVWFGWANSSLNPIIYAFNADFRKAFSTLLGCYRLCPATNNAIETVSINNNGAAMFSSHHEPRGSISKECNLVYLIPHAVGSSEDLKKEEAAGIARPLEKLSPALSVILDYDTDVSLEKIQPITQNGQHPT
#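 Tetracycline-induced HEK293 TREx D1 cells, force-coupled to calcium signalling, were dye-loaded with a no-wash calcium kit. Compound was pin-added after a 10 s baseline. Fluorescence was read kinetically at 1 cycle/s for 180 s, with calcium rises flagged as agonism.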
# D1 antagonist: human D1 dopamine receptor antagonism; HEK293 TREx D1 cells, calcium flux, dopamine EC80; active compounds read low; activity change, negative = inhibition, % at 10 µM; hit rate 3.2% among 360,000; in the data active means activity change below about -30%; further: on the % scale 0 is the no-effect control and ±100 the full control effect
#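 Inducible Hek293 Trex D1 cells (tetracycline, overnight, 30 C). Calcium dye 30–90 min RT. Antagonist mode: EC80 dopamine added after 180 s compound read.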
# D1 PAM: human D1 dopamine receptor positive modulation; P21728; HEK293 TREx D1 cells, calcium flux, dopamine EC20 potentiation; potentiation, % at 10 µM; hit rate 0.036% among 360,000; AID 504651; in the data active means potentiation above about 30%; further: 0% is about no effect
# The depositor's hits bear a star; ? = inconclusive; / = not tested or not shown; ! = not active in a repeat. Compounds with a hit are over-represented: about 6.1% of the library has one in this group of screens.
SMILES,D3 ag,D3 antag,D1 ag,D1 antagonist,D1 PAM
O=c1[nH]c(=O)n([C@H]2C[C@H](O)[C@@H](CO)O2)cc1C(F)(F)F,90*!,24,1,-24,-4
Cc1c(Br)cc(C(=O)OC2CCN(C)CC2)c(C)c1C,-21,-88*,3,-9,-6
COc1ccc(N2CCN(CC(O)COc3ccc(C)cc3C)CC2)cc1 (centres undefined),-7,-29,2,8,-6
CC(C)(C)c1ccc(C(O)CCCN2CCC(C(O)(c3ccccc3)c3ccccc3)CC2)cc1 (centres undefined),-63,-60*,43*,23,-4
CCCCC(F)(F)[C@@]1(O)CC[C@H]2[C@@H](CC(=O)[C@@H]2CCCCCCC(=O)O)O1,2,/,/,/,/
COc1ccc(Nc2cc(C)nc3ccccc23)cc1,-6,9,2,1,-3
NC(CCc1ccccc1)c1csc(Nc2nccc(C(F)(F)F)n2)n1 (centres undefined),3,36,/,/,/
CC(=O)c1ccc(OCC(O)COc2ccc(C(C)=O)cc2)cc1,0,-14,1,-9,5
CCC(C)Nc1nc2c(c(=O)n(C)c(=O)n2C)n1Cc1ccc(F)cc1 (centres undefined),-9,21,-1,-85*,-21
C/C(=N\NC(=S)NCCc1ccccc1)c1ccc(O)cc1O,5,8,20,-39*,/
CCc1nc2c(OCCC3CCCCC3)cccn2c1N(C)C(=O)c1ccccc1F,-19,-57*,/,/,/
C=CCn1c(SCC(=O)Nc2ccc(O)cc2)nc2sc(CC)cc2c1=O,4,22,0,-31*,-2
Cc1cc(C(=O)N2CCN(c3ccc([N+](=O)[O-])cc3)CC2)n[nH]1,4,-12,16,-32*,-11
Cc1ccc(-c2cn3c(n2)SCC3)cc1,0,-14,-2,27,-3
O=C(Nn1c(C2CCC2)nc2ccccc2c1=O)c1cccs1,-13,-6,2,-4,-4
COc1cc(/C=C/c2cc(OC(C)=O)c3ccccc3n2)c(OC(C)=O)c([N+](=O)[O-])c1,-13,-82*,2,-11,-1
OC[C@H]1O[C@@H](n2cnc3c2NC=NC[C@H]3O)C[C@@H]1O,44*,/,/,/,/
CCC(=O)Nc1nnc(SCC(=O)NCC2CCCO2)s1 (centres undefined),-8,-30,/,/,/
O=Cc1c(Sc2ccccc2)nc2ccccn2c1=O,6,9,1,-4,-5
N#C/C(=N/Nc1ccc(OC(F)(F)F)cc1)C(N)=S,18,10,40*,-30*,-4
C/C(=C\c1ccc(N)cc1)c1nc2ccccc2[nH]1,0,-19,-1,2,-6
COCCN1C(=O)/C(=C/c2ccc(OCc3ccc(C(=O)O)cc3)c(OC)c2)SC1=Nc1ccccc1,14,35,4,-37*,-4
CCOCC(=O)Nc1ccc(-c2cn3c(C)csc3n2)cc1,-6,/,0,-1,2
COCOc1ccc(/C=C/C(=O)c2c(O)cc(OCOC)cc2OCOC)cc1,43*,31,/,/,/
O=C1/C(=C/c2ccccc2)CCCc2ccccc21,-3,-11,2,-11,-3
SMILES,D3 ag,D3 antag,D1 ag,D1 antagonist,D1 PAM
O=S(=O)(Nc1cccc2cccnc12)c1cccs1,/,/,-1,6,-7
Cc1ccc(NC(=O)Cc2coc3ccc(C(C)C)cc23)cc1Cl,3,/,38*,-2,0
O=C(Nc1ccccc1C(=O)Nc1ccccn1)c1cc(F)c(F)cc1Cl,5,6,7,-31*,-1
Cc1nc(Nc2ncc(C(=O)Nc3c(C)cccc3Cl)s2)cc(N2CCN(CCO)CC2)n1,-14,/,/,/,/
CNS(=O)(=O)c1cc(C(=O)O)ccc1OC,2,5,2,23,4
Cc1[nH]c2c(C)cccc2c1CCNC(=O)c1ccc2c(c1[N+](=O)[O-])C(=O)c1ccccc1C2=O,0,-56*,1,19,1
C=CCOC(=O)/C(=C/c1ccco1)NC(=O)/C=C/c1ccccc1,0,8,4,-8,-4
O=C(Cc1ccccc1)Nc1ccc(NC(=O)c2cccs2)cc1,-2,-6,1,-30*,-4
COCCNC(=O)/C(C#N)=C/c1cc(C)n(-c2ccc(C)cc2)c1C,-3,?,9,-64*,-10
Cc1cccc([C@@H]2[C@@H]3C(=O)N(Cc4ccccc4)C(=O)[C@@H]3[C@]3(Cc4ccccc4)C(=O)N(c4ccc(C(F)(F)F)cc4)C(=O)N23)c1,2,5,8,0,-1
COCCn1c(=S)[nH]c2cc(C(=O)NCc3ccccc3)ccc2c1=O,-6,-66*,/,/,/
CC(=O)N1CCc2cc(C(=O)CN3CCN(c4ccccc4F)CC3)ccc21,-1,-65*,1,-8,-6
C=CCNC(=O)c1onc(CSc2ccc(F)cc2)c1C(=O)O,-5,5,-2,-34*,-4
CCCCCNS(=O)(=O)c1ccc(N2CCCCS2(=O)=O)cc1,7,/,16,-7,0
c1ccc(-c2ccccc2OCCCN2CCCC2)cc1,-35,-71*,10,-39*,-3
COc1ccc(-c2nc3ccc(C(=O)NCc4ccccc4)cc3nc2-c2ccc(OC)cc2)cc1,8,/,0,-6,1
CCc1ccc(C(=O)COC(=O)C(Cc2ccccc2)NC(=O)c2ccc(Cl)cc2)cc1 (centres undefined),0,3,23,-5,-5
O=c1[nH]c(Cc2ccc(F)cc2)nc2scc(-c3ccc(F)cc3)c12,2,10,5,-8,-5
COC(=O)CSc1nnc(-c2ccc3c(c2)OCO3)n1C,-3,-69*,2,16,-4
O=C(O)CCCC(=O)N1CCN(c2ncccn2)CC1,0,1,2,-36*,-10
Cc1noc(NS(=O)(=O)c2ccc(NC(=O)CSc3n[nH]c(-c4ccccc4)n3)cc2)c1C,0,?,2,-4,-5
CCn1nc(C)cc1C(=O)NC1CC(C)(C)Cc2c1cnn2-c1cccc(F)c1 (centres undefined),2,18,0,-64*,-14
COc1ccc(-c2cnc(N)n2C)cc1,-1,1,1,-4,0
Cc1ccc(NC(=O)C2CCCN2S(=O)(=O)c2cccc3nsnc23)cc1Cl (centres undefined),13,/,2,-11,0
Cc1ccc(NC2=C(Cl)C(=O)OC2OC(=O)c2ccccc2)c(C)c1 (centres undefined),-4,-10,9,-51*,-2
CC(C)CC(c1nc2ccccc2[nH]1)n1c(-c2ccccc2Br)nc2ccccc21 (centres undefined),-1,0,/,/,/
O=C(O)COc1ccccc1/C=N/NC(=O)CSc1nnc(SCc2cccc3ccccc23)s1,3,-5,35*,-2,-1
